For nine compounds, growth results are on record in PubChem BioAssay (NCI).

About 83,000 compounds went through this panel and 20% of them were active in at least one assay; those are over-represented in the sample as a whole.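 The test compound was applied at a single concentration to cells in 96-well plates for 48 hours, and percent growth was recorded.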 Unmarked numbers belong to inactive results. Calls of active or inactive are those of the source. The calls were made as follows: active = growth percent below 10; inactive = the rest.

Some test systems named below: RPMI-8226 leukemia; OVCAR-8 ovarian; OVCAR-5 ovarian; OVCAR-4 ovarian; SK-OV-3 ovarian; IGROV1 ovarian; OVCAR-3 ovarian; HS 578T breast; NCI/ADR-RES ovarian; T-47D breast; BT-549 breast; MDA-MB-435 melanoma; SW-620 colon; MCF7 breast; HCT-116 colon; HCC-2998 colon; KM12 colon.
Common to all, as to assay: NCI-60 one-dose screen, 48 h (100 = growth as untreated, 0 = no growth, -100 = all killed)
Holding throughout (conditions): 10 µM unless noted

As to `C[C@]12CC[C@@H]3c4ccc(O)cc4CC[C@H]3[C@@H]1C[C@H](O)C2`, the growth with RPMI-8226 leukemia is 79.7%; in the assay on OVCAR-8 ovarian, 82.7%; in the assay on OVCAR-5 ovarian, 116%; in the assay with OVCAR-4 ovarian, 87%; in the assay on SK-OV-3 ovarian, 82.7%; in the assay with IGROV1 ovarian, 79.2%. Also, the growth was 73.2% with OVCAR-3 ovarian; 57.6% in the assay on HS 578T breast; 70.9% with NCI/ADR-RES ovarian; 96.9% in the assay with T-47D breast; 79.1% in the assay with BT-549 breast; 0.155% (active) in the assay with MDA-MB-435 melanoma. Besides, the growth in the assay on SW-620 colon was 33.9%; in the assay with MCF7 breast it was 61%; in the assay on HCT-116 colon it was 49.1%; in the assay with HCC-2998 colon it was 87.6%; in the assay on KM12 colon it was 76.3%.
As for `O=C1C(Cl)=C(NCCCN(CCCNC2=C(Cl)C(=O)c3ccccc3C2=O)C2=C(Cl)C(=O)c3ccccc3C2=O)C(=O)c2ccccc21`, the growth in the assay with RPMI-8226 leukemia was 45.4%; with OVCAR-8 ovarian it was 39.2%; in the assay on OVCAR-5 ovarian it was 121%; in the assay with OVCAR-4 ovarian, 33.9%; with SK-OV-3 ovarian, 93.8%; in the assay with IGROV1 ovarian, 54.8%. Further, the growth with OVCAR-3 ovarian is -0.584% (active); with HS 578T breast, 67.6%; in the assay with NCI/ADR-RES ovarian it was 76.1%; in the assay on T-47D breast it was 51.8%; in the assay with BT-549 breast, 85.6%; in the assay on MDA-MB-435 melanoma it was -86.5% (active). Besides, the growth with SW-620 colon was 47.6%; in the assay with MCF7 breast, -19.9% (active); in the assay on HCT-116 colon it was 4.83% (active); in the assay on HCC-2998 colon, 92.4%; with KM12 colon, 80.1%.
As for `C#C[C@@]1(O)[C@@H](CO)O[C@@H](n2cc(Br)c3c(N)ncnc32)[C@@H]1O`, the growth with RPMI-8226 leukemia is 0.406% (active); in the assay with OVCAR-8 ovarian, -0.359% (active); in the assay on OVCAR-5 ovarian, 18.8%; with OVCAR-4 ovarian, 5.79% (active); with SK-OV-3 ovarian it was -8.02% (active); in the assay on IGROV1 ovarian it was -22.5% (active). For the same compound, the growth is -25.5% (active) in the assay on OVCAR-3 ovarian; -5.73% (active) in the assay on HS 578T breast; 1.19% (active) with NCI/ADR-RES ovarian; -20.1% (active) in the assay with T-47D breast; -45.5% (active) in the assay on BT-549 breast; 14.6% in the assay with MDA-MB-435 melanoma. Also, the growth was -0.395% (active) in the assay with SW-620 colon; -18.4% (active) with MCF7 breast; 3.16% (active) with HCT-116 colon; -22% (active) in the assay on HCC-2998 colon; 8.07% (active) in the assay with KM12 colon.
For `CCCCC(=O)Nc1c(C(=O)Nc2ccccc2)sc2nc3c(cc12)C(OC(=O)CCCC)CCC3` (stereo not drawn), the growth in the assay with RPMI-8226 leukemia was 48.9%; in the assay on OVCAR-8 ovarian, 84.7%; with OVCAR-5 ovarian, 111%; in the assay on OVCAR-4 ovarian, 36.7%; in the assay with SK-OV-3 ovarian, 108%; in the assay on IGROV1 ovarian, 99.8%. Also, the growth in the assay on OVCAR-3 ovarian was 102%; in the assay with HS 578T breast, 89.5%; in the assay with NCI/ADR-RES ovarian, 79.3%; in the assay on T-47D breast it was 79%; in the assay on BT-549 breast it was 85.4%; in the assay on MDA-MB-435 melanoma, 108%. Besides, the growth in the assay with SW-620 colon was 50.1%; in the assay on MCF7 breast, 82.9%; in the assay on HCT-116 colon, 101%; with HCC-2998 colon, 101%; in the assay on KM12 colon it was 99.9%.
On to `CCCCCCN1C(=O)CN=C1Nc1ccc2cc3ccc(NC4=NCC(=O)N4CCCCCC)cc3nc2c1`, for which the growth in the assay on RPMI-8226 leukemia was -22.6% (active); in the assay on OVCAR-8 ovarian, 73.9%; in the assay on OVCAR-5 ovarian, 75%; in the assay with OVCAR-4 ovarian, 55.6%; in the assay with SK-OV-3 ovarian, 103%; in the assay with IGROV1 ovarian, 53.7%. For the same compound, the growth with OVCAR-3 ovarian is -35.9% (active); in the assay on HS 578T breast it was 56.6%; in the assay with NCI/ADR-RES ovarian it was 81.3%; in the assay on T-47D breast, 32.9%; with BT-549 breast, 78.1%; in the assay on MDA-MB-435 melanoma it was 55.3%. Moreover, the growth is -51.6% (active) in the assay with SW-620 colon; 0.96% (active) with MCF7 breast; 20.1% with HCT-116 colon; 47.2% with HCC-2998 colon; 31.1% in the assay with KM12 colon.
As for `CCOC(=O)/C(=C/c1c(-c2ccccc2)[nH]c2ccccc12)C(=O)c1ccc(Cl)cc1`, the growth in the assay with RPMI-8226 leukemia was -17.2% (active); in the assay on OVCAR-8 ovarian, 59.8%; in the assay with OVCAR-5 ovarian it was 95.8%; in the assay on OVCAR-4 ovarian, 46.8%; with SK-OV-3 ovarian, 81.6%; in the assay with IGROV1 ovarian, 98.5%. Further, the growth with OVCAR-3 ovarian is 38.5%; with HS 578T breast it was 63.4%; in the assay on NCI/ADR-RES ovarian, 45.4%; in the assay on T-47D breast, 24.9%; with BT-549 breast it was 64.7%; in the assay on MDA-MB-435 melanoma it was 9.31% (active). Further, the growth in the assay on SW-620 colon is 45.4%; in the assay with MCF7 breast, 28.4%; with HCT-116 colon, 14%; in the assay with HCC-2998 colon it was 67.1%; with KM12 colon, 18.6%.
On to `Cc1cc2ccccc2c[n+]1CC(=O)c1ccc(-c2ccccc2)cc1`, for which the growth is 19.6% with RPMI-8226 leukemia; 43.8% in the assay with OVCAR-8 ovarian; 73.1% in the assay on OVCAR-5 ovarian; 9.69% (active) in the assay on OVCAR-4 ovarian; 64.1% in the assay on SK-OV-3 ovarian; 49.2% in the assay with IGROV1 ovarian. The growth in the assay on OVCAR-3 ovarian was 31.9%; in the assay with HS 578T breast, 83.5%; with NCI/ADR-RES ovarian, 101%; with T-47D breast, 38.2%; with BT-549 breast, 53.3%; in the assay with MDA-MB-435 melanoma it was 66.3%. In addition, the growth is 48.5% in the assay with SW-620 colon; 29.3% in the assay with MCF7 breast; 28.4% with HCT-116 colon; 61.8% in the assay with HCC-2998 colon; 56.7% with KM12 colon.
Consider `C=C1C(=O)O[C@H]2[C@H]1CC/C(COC(=O)CCC(=O)OC/C1=C/CC[C@@]3(C)O[C@H]3[C@H]3OC(=O)C(=C)[C@@H]3CC1)=C\CC[C@@]1(C)O[C@@H]21`, for which the growth is -0.781% (active) in the assay on RPMI-8226 leukemia; 32.8% with OVCAR-8 ovarian; 94.6% with OVCAR-5 ovarian; 47.3% in the assay with OVCAR-4 ovarian; 84.9% in the assay on SK-OV-3 ovarian; 11.5% in the assay on IGROV1 ovarian. For the same compound, the growth in the assay with OVCAR-3 ovarian was -11% (active); in the assay on HS 578T breast it was 79.6%; in the assay with NCI/ADR-RES ovarian, 89.8%; in the assay with T-47D breast, 19.7%; in the assay with BT-549 breast it was 67.1%; in the assay with MDA-MB-435 melanoma it was 44.5%. For the same compound, the growth is 5.48% (active) in the assay on SW-620 colon; 12% in the assay with MCF7 breast; -43% (active) in the assay with HCT-116 colon; 93.8% with HCC-2998 colon; 85% in the assay on KM12 colon.
For the compound `O=c1[nH]nc(-c2ccc(Br)cc2)c2sc(NC(=S)Nc3ccc(Cl)cc3)nc12`, the growth was 101% with RPMI-8226 leukemia; 95.4% in the assay on OVCAR-8 ovarian; 97.3% in the assay with OVCAR-5 ovarian; 91.5% with OVCAR-4 ovarian; 96.9% in the assay on SK-OV-3 ovarian; 81.1% with IGROV1 ovarian. Also, the growth with OVCAR-3 ovarian was 104%; in the assay with HS 578T breast, -1.82% (active); in the assay on NCI/ADR-RES ovarian it was 80%; in the assay on T-47D breast, 85.9%; in the assay with BT-549 breast, 92.6%; in the assay with MDA-MB-435 melanoma, 104%. Besides, the growth is 96.7% in the assay on SW-620 colon; 79.7% with MCF7 breast; 96.8% in the assay on HCT-116 colon; 97.6% in the assay with HCC-2998 colon; 99.3% in the assay on KM12 colon.
